Screening results: PubChem BioAssay, The Scripps Research Institute Molecular Screening Center
DAX1 inh-1 – DAX1 (NR0B1) inhibition, primary screen; HEK293T StAR-luciferase reporter, SF-1/DAX-1 repression relief; inhibition, % at 6.8 µM; 370,000 compounds, 1.1% hits;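 active = inhibition above the mean over all tested compounds plus 3 SD, cut at about 3.6% in these data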;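 note: 0% = DAX-1 cells with DMSO and 100% = cells lacking DAX-1 with DMSO; higher inhibition means more luminescence from relief of DAX-1 repression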
DAX1 inh-2 – inhibitors of human orphan nuclear receptor DAX1 (NR0B1); 340,000 compounds, 0.99% hits; P51843; HEK293 Gal4-DAX1 luciferase reporter, luminescence; inhibition, % at 6.75 µM;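 active = inhibition above the mean over all tested compounds plus 3 SD, cut at about 4.2% in these data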;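 note: 0% = DAX1-transfected cells with DMSO and 100% = empty-vector control cells with DMSO; inhibition shows as a rise in luminescence from relieved DAX1 repression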
Target sequence (P51843 207-470 limits assumed): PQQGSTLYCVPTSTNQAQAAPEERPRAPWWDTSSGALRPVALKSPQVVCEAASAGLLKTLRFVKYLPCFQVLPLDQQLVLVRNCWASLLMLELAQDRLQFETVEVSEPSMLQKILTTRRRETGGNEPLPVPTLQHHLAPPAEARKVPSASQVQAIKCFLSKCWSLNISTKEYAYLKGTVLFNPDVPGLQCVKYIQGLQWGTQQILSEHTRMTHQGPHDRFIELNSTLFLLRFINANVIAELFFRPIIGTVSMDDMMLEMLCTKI
hgDAF-12 ag – agonists of H. glycines DAF-12 nuclear receptor. HEK293 GAL4-hgDAF12 UAS-luciferase reporter, agonist luminescence; normalized to butyrate control. activation, % at 6.8 µM. 370,000 compounds, 1.8% hits. AID 687014;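 active = activation above a cutoff set at the mean of all screened compounds plus 3 SD, cut at about 10% in these data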;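 note: 0% = DMSO wells and 100% = sodium butyrate wells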
hcDAF12 agonist – H. contortus DAF-12 activation, primary screen | HEK293 hcDAF-12 lit1-tk-luc reporter, luminescence; 0% DMSO, 100% Δ7-dafachronic acid | activation, % at 6.8 µM | 370,000 compounds, 1.4% hits | AID 652067;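 active = activation above the mean of all tested compounds plus 3 SD, cut at about 5.5% in these data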;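 note: 100% = response to 3 µM Δ7-dafachronic acid high control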
ssDAF12 agonist – activators of S. stercoralis DAF-12 nuclear receptor; HEK293 ssDAF-12/GRIP1 lit1-tk-luc reporter, luminescence; % of 3 µM dafachronic acid response; AID 652126; 370,000 compounds, 1% hits; activation, % at 6.8 µM;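 active = activation above the mean over all tested compounds plus 3 SD, cut at about 0.9% in these data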;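 note: 0% = DMSO-only wells and 100% = 3 µM delta7-dafachronic acid wells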
LXRb hcDAF ctr – counter-screen for hcDAF-12 agonists: agonists of human LXR-beta; activation, % at 6.8 µM; AID 743027; shares compounds with hcDAF12 agonist; HEK293 Gal4-LXR tk-luc reporter, luminescence, 24 h; normalized: DMSO 0%, positive control 100%; 3,400 tested, under 10 active;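 active = mean percent activation of the reporter above a cutoff set as the average over tested compounds plus their standard deviation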
hcDAF12 ag – hcDAF-12 agonism, confirmation assay | shares compounds with hcDAF12 agonist | HEK293 hcDAF-12 lit1-tk-luc reporter, luminescence; % of Δ7-dafachronic acid response | activation, % at 6.8 µM | 3,400 compounds, 61% hits | AID 743032;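 active = mean activation across triplicate tests above the threshold derived from the earlier primary screen, cut at about 5.5% in these data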;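 note: 0% = DMSO only wells and 100% = 3 µM Δ7-dafachronic acid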
hgDAF12 ag – hgDAF-12 agonism, confirmation assay | HEK293 GAL4-hgDAF12 luciferase reporter, agonist mode; percent of butyrate response | AID 743050 | shares compounds with hgDAF-12 ag | 3,300 compounds, 80% hits | activation, % at 6.8 µM;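 active = mean activation over triplicate wells above the hit cutoff derived from the earlier primary screen, cut at about 11% in these data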;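 note: 0% = DMSO low control and 100% = 2 mM sodium butyrate high control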
LXR ag 2 – LXR-beta agonism as DAF-12 counter-screen; shares compounds with hgDAF-12 ag; HEK293 Gal4-LXR luciferase reporter, 24 h; activation, % at 6.8 µM; 3,300 tested, under 10 active;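 active = mean activation of the triplicate above a set limit carried over from the primary screen, none filed active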
An asterisk follows results filed as active; · = no result given. Rows were chosen to be rich in hits. Some 4.1% of all compounds tested hit in one or more screens of this group.

SMILES	DAX1 inh-1	DAX1 inh-2	hgDAF-12 ag	hcDAF12 agonist	ssDAF12 agonist	LXRb hcDAF ctr	hcDAF12 ag	hgDAF12 ag	LXR ag 2
CC1CC(C)CN(CCCNS(=O)(=O)c2cc3c(cc2Br)CCN3C(=O)C2CC2)C1 (centres undefined)	1	·	2	-2	-1	·	·	·	·
CC(=O)Nc1ccc(-c2cn3cc(C)ccc3n2)cc1	3.6*	-1	18*	11*	0	1	7.4*	11*	0
O=C(Nc1ccc(Cl)cc1)N1CCc2ccccc2C1	2	1	9	4	0	·	·	·	·
O=c1c(-c2cccc3ccccc23)[n+]([O-])c2ccccc2n1O	-1	-2	3	7.3*	0	0	5.9*	·	·
CCNc1nc(NCC)nc(N/N=C(\C)c2ccc(OC)cc2)n1	-1	-2	-1	-1	-1	·	·	·	·
COC(=O)[C@H](C(C)C)N(CCc1cn(Cc2ccccc2)nn1)S(=O)(=O)c1ccccc1Br	1	·	-4	-2	-1	·	·	·	·
Cc1cc(NS(=O)(=O)c2ccc(NC(=O)CSc3nnc(-c4cnccn4)n3-c3ccccc3)cc2)nc(C)n1	0	·	1	-1	-1	·	·	·	·
CC(C)(C)c1ccc(/C=C/C(=O)Nc2nncs2)cc1	3	3	21*	7.4*	0	1	6.8*	12*	1
Fc1cccc(/C=N/Nc2nncc3ccccc23)c1	3	-1	21*	12*	1.5*	2	14*	23*	1
COc1ccc(NC(=O)c2cc(OC)c(OC)c(OC)c2)cn1	1	0	1	-2	-2	·	·	·	·
C=CCNCC(=O)N1N=C(c2ccc3ccccc3c2)CC1c1ccc(OC)cc1 (centres undefined)	0	-1	1	-2	-1	·	·	·	·
O=C(Nc1ccc2ccccc2c1)c1onc2c1CCCC2	3	1	14*	12*	1.4*	2	6.4*	21*	1
COc1ccc2cc(C(N)=O)c(=Nc3ccccc3)oc2c1	4.3*	2	14*	14*	0	1	2	13*	1
Cc1nc(Nc2ccccc2F)c2oc3ccccc3c2n1	0	0	5	1	-1	·	·	·	·
Cc1ccc(/C=C2/C(=O)c3ccc(C(=O)O)cc3C2=O)o1	0	3	-1	2	-1	·	·	·	·
CCOC(=O)N1CCN(C(=O)C[C@H]2C(=O)N(Cc3ccc(OC)cc3)C3=CCCC[C@@]32C(=O)OCC)CC1	-1	·	-2	-3	-1	·	·	·	·
Cc1cc2nc(-c3ccc[nH]c3=O)[nH]c2cc1C	3	-5	15*	7.6*	1.2*	2	7.9*	12*	1
O=C(Nc1ccc2[nH]ccc2c1)c1ccc(F)cc1	3	-3	16*	8.2*	1.5*	2	5.9*	20*	1
Cc1nn(-c2ccccc2)c(C)c1/C=N\NC(=O)CSc1nc2ccccc2n1Cc1ccc(Cl)cc1	0	·	1	-1	-1	·	·	·	·
Cc1onc(-c2ccccc2Cl)c1C(=O)NCC1CCCO1 (centres undefined)	0	-1	0	-1	-1	·	·	·	·
Cc1nc(NC(=O)c2cccs2)ccc1Br	2	1	19*	9.8*	1.6*	1	11*	·	·
Cc1ccccc1C(=O)Nn1cnc2ccccc2c1=O	1	1	15*	9.8*	1.7*	0	8.6*	8	0
COc1cccc(-c2nnc(SCc3cc(C)ccc3C)n2Cc2ccco2)c1	-2	·	-1	-3	-2	·	·	·	·
COc1ccc(C(=O)c2coc3ccc(OC(C)=O)cc23)cc1	2	-1	14*	7.3*	0	2	8.1*	23*	1
Cc1cc(C)cc(N=C2NC(=O)/C(=C/c3cccs3)S2)c1	-1	1	-2	-2	-2	·	·	·	·
SMILES	DAX1 inh-1	DAX1 inh-2	hgDAF-12 ag	hcDAF12 agonist	ssDAF12 agonist	LXRb hcDAF ctr	hcDAF12 ag	hgDAF12 ag	LXR ag 2
COC(=O)C12CCCN1C1C(=O)N(Cc3ccc(C(N)=O)cc3)CC1C2 (centres undefined)	0	·	0	-2	-1	·	·	·	·
Cc1ccc(C)c(NC(=O)c2cc3ccccn3n2)c1	3.6*	1	21*	7.8*	0	1	3	18*	1
Cc1occc1C(=O)Nc1ccc2ccccc2c1	2	4.4*	14*	11*	1.4*	1	5	16*	1
Cc1cc(OC[C@@H](O)CN2CCC(C(O)(c3ccccc3)c3ccccc3)CC2)ccc1Br	-1	·	-2	0	-1	·	·	·	·
COc1cccc(-c2noc(-c3cccs3)n2)c1	4.0*	2	15*	6.9*	1.4*	2	11*	21*	1
O=C1Nc2ccccc2C12OCCO2	0	2	0	0	-2	·	·	·	·
Nc1cccc2c1C(=O)N(CCOc1ccc(F)cc1)C2=O	3	1	17*	11*	0	2	9.3*	18*	1
COc1ccccc1C(=O)NNC(=O)c1ccc(F)cc1	2	1	10	9.3*	0	1	6.8*	·	·
Cc1ccc(NC(=O)N2CCc3ccccc32)cc1	3.7*	-1	15*	10*	1.1*	2	11*	23*	1
O=C(O)c1ccccc1C(=O)Nc1ccccc1NC(=O)c1ccccc1C(=O)O	3	·	15*	7.0*	0	0	0	13*	1
Oc1ccc(C=NNc2nc3ccccc3s2)c(O)c1	2	3	13*	9.6*	1.8*	2	5	11*	1
C=CCN1C(=O)[C@@H](CC(=O)N2CCC(c3ccccc3)CC2)[C@]2(C(=O)OCC)CCCCC/C=C/12	0	·	-3	-2	-1	·	·	·	·
Cc1ccccc1-c1nnc(-c2ccccc2)o1	2	3	14*	7.8*	1	1	9.3*	17*	1
N#CCC[C@H]1CC[C@]2(CCCN(C(=O)c3ccco3)C2)O1	0	·	0	-2	-1	·	·	·	·
Cc1cc(NC(=O)c2ccc(C(C)(C)C)cc2)no1	3	2	15*	7.2*	0	2	5.6*	21*	1
O=C(CCc1nnc(CCCc2ccccc2)o1)NC(C1CC1)C1CC1	2	5.0*	16*	7.3*	1	1	4	15*	1
